High-throughput results from PubChem.
Only a selection was taken, and hits are over-represented in it overall.
Pf Dd2 inh – qHTS Primary assay for Inhibitors of Plasmodium falciparum Dd2 growth in vitro; P. falciparum Dd2 growth, SYBR Green, 72 h; Potency, µM (doses to about 28.9 µM), most hits filed as inhibitors; 120,000 tested, 4.3% active; active = well fitted inhibition curve with a large enough effect; also: nearly all actives have a fitted effect of over 65% in size
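Infected erythrocytes (Dd2, 0.3% parasitemia, 2.5% hematocrit final) are added to compound in RPMI-1640/Albumax II medium, grown 72 h at 37C in low oxygen, then lysed with saponin/Triton-X containing SYBR Green and read by fluorescence.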
Of the large screens only hits and unclear results are named; the others gave an inactive call; ! = not confirmed by another sample.

O=C(C1CC1)N1C[C@@H](F)[C@@H](OCc2nc3ccccc3[nH]2)C1	none
CCc1c(CN2CCN(c3cccc(C)c3)C(C)C2)csc1C (configuration not stated)	none
CCO[C@H]1CN(C(=O)c2nc3ccccc3[nH]c2=O)C[C@@H]1O	none
CCCCCC(=O)N1CCC(O)(c2csc(CN(CC)CC)n2)CC1	none
CC(=O)Nc1ccc(C2(C(=O)NCc3ccc4c(c3)OCO4)CCC2)cc1	none
CCCN(CC1CCOC1)C(=O)NC (configuration not stated)	none
Cc1noc(-c2ccc(C(C)(C)C)cc2)c1C(=O)NCc1ccc(F)cc1F	none
COc1ccc(F)c(-c2nc(CN3CCN(S(N)(=O)=O)CC3)c(C)o2)c1	none
COc1ccccc1NC(=O)Nc1cccc(-c2nnc3n2CCCC3)c1	none
CC(C)(C)OC(=O)N1CCC(c2c(C(=O)N3CCCCC3)cnn2-c2ccc(F)cc2)CC1	none
Cc1nn2c(c1-c1ccccc1-c1ccccc1)N(Cc1ccc(OCC(=O)O)cc1)CCC2	none
Nc1nc(CCCNC(=O)c2cn(C3CCC(N)CC3)nn2)cs1 (configuration not stated)	none
CCCOc1ccc(-c2nn(-c3ccccc3)cc2C2NC(=O)NC(C)=C2C(=O)OC)cc1C (configuration not stated)	Pf Dd2 inh 10µM
COc1ccc(NC(=O)c2ccc3c(c2)OCCN(c2ccccc2)C3)cn1	none
CC(C)(C(=O)N1C[C@H](C2CC2)[C@@H](N)C1)c1ccccc1	Pf Dd2 inh 6.3µM
O=C(CCc1cc(Cl)no1)NCCc1noc(-c2ccccc2)n1	none
O=C(CC(F)(F)F)N1CCOc2ccc(CN3CCc4ccccc4C3)cc2C1	none
COc1ccccc1N1CCN(C(=O)CCn2ccc(=O)[nH]c2=O)CC1=O	none
Cc1ccc(C2Cn3nnc(C(=O)N4CCN(C(=O)c5ccc(F)cc5)CC4)c3CO2)cc1 (configuration not stated)	none
COCCN1CCC2(CCC1=O)CCN(C(=O)Nc1cc(F)c(F)c(F)c1)CC2	none
CCCCCCSc1nnc2c(n1)OC(C)Nc1ccc(Br)cc1-2 (configuration not stated)	none
Fc1ccccc1-c1nnc([C@H]2CCN(Cc3ccco3)C2)o1	none
COc1ccc(-c2nnc3ccc(NC(C)C)nn23)nc1	none
O=S(=O)(c1ccccc1)c1nc(-c2ccc(F)cc2)oc1NCc1ccccc1	none
O=C(Nc1cccc(Br)c1)c1cnc(-c2ccccc2)nc1-c1ccncc1	none
CC(C)(C)C(=O)N1CC[C@@H]2[C@H]1C(=O)N(c1ccc(F)c(Cl)c1)C(=O)N2Cc1ccccc1	none
CC(C)(C)OC(=O)N1CCC(c2c(C(=O)N3CCN(C(=O)c4ccco4)CC3)cnn2-c2cccc(Cl)c2)CC1	Pf Dd2 inh 10µM
COCCNC(=O)C1c2ccccc2C(=O)N(CC(C)C)C12CCCCC2 (configuration not stated)	none
COCC(=O)Nc1ccc([C@@H](O)[C@H]2COCC(=O)N2Cc2ccncc2)cc1	none
COc1ccc(NC(=O)N[C@H]2C[C@@H](C(=O)N[C@H](Cc3c[nH]c4ccccc34)C(N)=O)N(C(C)=O)C2)cc1	none
Cc1ccccc1CN1CCC2(CC1)OCCN(CCc1ccccc1)C2=O	none
COc1ccccc1-c1nc(C(=O)NCc2cccnc2)n2ccncc12	Pf Dd2 inh 10µM!
CC(C)Oc1ccc(CNC(=O)c2noc(-c3ccccc3F)n2)cc1	none
O=[S+]([O-])(Nc1ccccc1)c1ccc2c(c1)OCCN(Cc1ccccn1)C2	none
O=C1CC(c2ccccc2)N(C(=O)CNS(=O)(=O)c2ccc3c(c2)OCCO3)CCCCCN1 (configuration not stated)	none
Cc1noc(C2CC3(CCN(C(=O)Cn4c(=O)oc5ccccc54)CC3)CN2C)n1 (configuration not stated)	none
CN(Cc1cccnc1)c1nc2c(c(=O)[nH]1)CCN(Cc1cccc(F)c1)CC2	none
CCOc1ccccc1NC(=O)c1c(NC(=O)c2ccccc2)sc2c1CCCC2	none
Cc1ccc(NC(=O)c2oc3ccc(S(=O)(=O)N4CCCCCC4)cc3c2C)cc1Cl	none
Cc1cccc(OC[C@H]2C[C@@H](N)[C@H](O)[C@@H]2O)n1	none
CCN(CC)CCCNC(=O)c1ccc2c(c1)sc1nc(-c3ccc(C)cc3)cn12	Pf Dd2 inh 1.3µM
CCOC(=O)c1ccc(Nc2nc(C(=O)OCC)nc3ccccc23)cc1	none
CN(C)CCCNC(=O)c1cc2c(n1C)CCN(Cc1ccc(F)cc1)C2	none
Cc1nc(CN2C[C@H](C(=O)N3CCN(CCO)CC3)C[C@@H]2c2ccc(F)cc2)cs1	none
CN1CCC2(CCC1=O)CN(C(=O)c1cnn3c1CCCC3)CCN2C (configuration not stated)	none
O=c1n(Cc2ccccc2)nc2n1CCN(S(=O)(=O)c1cnc[nH]1)CC2	none
Cc1ccc(C(=O)N2CCC3(CC2)NC(=O)N(Cc2ccccc2)C3=O)cc1F	none
COC(=O)N(C)C1CCCc2ccccc21 (configuration not stated)	none
Cc1cccc(S(=O)(=O)c2cn(Cc3ccccc3)c3cc(N4CCCC(C)C4)c(F)cc3c2=O)c1 (configuration not stated)	none
Cc1cc(C)cc(NC(=O)Cn2c(=O)n(CC(=O)NCCc3ccccc3)c(=O)c3ccccc32)c1	none
O=C(NC1CCN(c2cc(-c3ccc(Cl)cc3)[nH]n2)C1)c1ccc2cc[nH]c2c1 (configuration not stated)	none
COc1cccc(C2C(C(=O)Nc3ccc(Cl)cc3)=C(C)Nc3nc4ccccc4n32)c1 (configuration not stated)	none
CN1C(=O)Cc2ccccc2C1C(=O)NCc1ccccc1 (configuration not stated)	none
O=C(c1cc(-c2ccc(Br)cc2)n[nH]1)N1CCN(S(=O)(=O)c2ccc(Br)cc2)CC1	Pf Dd2 inh 8.9µM
COc1ccc(-c2cnc3[nH]cc(CC(=O)N4CCNC(=O)C4)c3c2)cc1	Pf Dd2 inh 7.94µM
O=C(NC(C(=O)N1CCCCC1)C1CCN(C(=O)c2cccs2)CC1)c1ccc2c(c1)OCO2 (configuration not stated)	none
CCOC(=O)c1ccc(NC(=O)C2CCCN(c3ncnc4onc(C)c34)C2)cc1 (configuration not stated)	Pf Dd2 inh 7.9µM
Cc1ccccc1C(=O)N1CC2(Cc3ccccc3C(=O)N2)C1	none
CC(C)CC(C)NC(=O)c1ccc(CN2C(=O)NC3(CCS(=O)(=O)CC3)C2=O)cc1 (configuration not stated)	none
CCOC(=O)C1CCN(C(=O)CC(c2ccc(Cl)cc2)c2cn(C)c3ccccc23)CC1 (configuration not stated)	Pf Dd2 inh 3.98µM
CN1CC(c2ccccc2)CC2(CCN(C(=O)CCCn3ccnc3)CC2)C1 (configuration not stated)	Pf Dd2 inh 13µM
CN1C(=O)C(CC(=O)N2CCC(N)CC2)(Cc2ccccc2)c2ccccc21 (configuration not stated)	none
CN1CCc2c(sc(NC(=O)CSc3ccccc3)c2-c2nc3ccccc3s2)C1	Pf Dd2 inh 11µM
O=[N+]([O-])c1ccccc1CN1C[C@H](O)C[C@H]1c1nc(Cc2ccc(F)cc2Cl)no1	none
C#CCN1C(=O)C(O)(CC(=O)c2ccc(OC)c(OC)c2)c2cc(Br)ccc21 (configuration not stated)	none
